# Compound activity: PubChem BioAssay, several laboratories
# PABP FP inh = PABP-poly(A) binding inhibition | P11940 | PABP-poly(A) RNA binding, fluorescence polarization | inhibition, % at 35 µM | 290,000 compounds, 1% hits;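 note: calls also rest on retests at 20 µM and on dose response follow-up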
# Target sequence (P11940 whole entry, looked up): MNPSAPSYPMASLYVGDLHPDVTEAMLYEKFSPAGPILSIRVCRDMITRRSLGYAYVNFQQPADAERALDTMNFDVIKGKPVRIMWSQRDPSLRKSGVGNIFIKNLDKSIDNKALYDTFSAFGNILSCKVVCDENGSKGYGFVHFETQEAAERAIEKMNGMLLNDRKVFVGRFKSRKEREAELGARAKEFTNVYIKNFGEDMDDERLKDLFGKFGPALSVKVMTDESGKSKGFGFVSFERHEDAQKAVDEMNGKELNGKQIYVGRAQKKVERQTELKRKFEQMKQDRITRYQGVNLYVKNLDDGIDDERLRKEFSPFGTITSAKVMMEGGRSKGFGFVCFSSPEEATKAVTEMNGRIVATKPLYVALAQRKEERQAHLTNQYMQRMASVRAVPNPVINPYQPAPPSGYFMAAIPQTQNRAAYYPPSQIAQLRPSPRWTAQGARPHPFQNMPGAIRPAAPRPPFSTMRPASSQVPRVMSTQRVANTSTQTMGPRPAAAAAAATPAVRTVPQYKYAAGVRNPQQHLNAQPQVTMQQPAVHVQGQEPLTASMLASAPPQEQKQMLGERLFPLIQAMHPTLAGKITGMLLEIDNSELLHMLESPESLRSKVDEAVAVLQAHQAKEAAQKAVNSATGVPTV
# M18AAP inhibitor = PfM18AAP enzyme inhibition. recombinant PfM18AAP, H-Glu-NHMec fluorogenic cleavage. inhibition, % at 7.35 µM. 290,000 compounds, 1.2% hits. AID 1822;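 active = inhibition above the campaign mean inhibition over all tested compounds plus 3 SD, cut at about 28% in these data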;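 note: 0% = plate median of test compound wells and 100% = 2 mM ZnCl2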
# eIF4E 4G PPI = inhibitors of eIF4E and eIF4G interaction in translation initiation; inhibition, % at 21.7 µM; TR-FRET eIF4E-eIF4GI(517-606) binding, 2 h; P63073+Q04637; AID 782; 220,000 compounds, 0.37% hits;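 active = inhibition above about 30%, limit read from the data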;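 note: 0% = full FRET control wells and 100% = background wells lacking eIF4GI fragment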
# PABP1 MLLE inh = blocks PAM2 peptide binding to the PABP1 MLLE domain. P11940. GST-MLLE / FITC-PAM2 fluorescence polarization. inhibition, % at 20 µM. 360,000 compounds, 0.36% hits. AID 588489; in the data active = inhibition above about 35%, passing the limit was not always enough;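 note: plate controls were DMSO wells with GST-MLLE for no effect and wells lacking GST-MLLE protein for full effect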
# eIF4H FP inh = inhibitors of RNA binding by human eIF4H | Q15056 | eIF4H fluorescence polarization binding assay | inhibition, % at 35 µM | 290,000 compounds, 0.94% hits;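 note: calls also rest on retests at 20 µM and on dose response follow-up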
# PERK inh = blocks human PERK kinase; CHO PERK-DD fusion, SEAP luminescence translation reporter; AID 1416; 220,000 compounds, 0.17% hits; Q9NZJ5; inhibition, % at 5.6 µM;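 active = inhibition above the mean inhibition of all tested compounds plus 3 SD, set separately per screening campaign, cut at about 2.9% in these data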;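 note: PERK kinase domain activated by AP20187 dimerizer at 100 nM; 0% = DMSO with dimerizer and 100% = rapamycin at 8.4 µM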
# * marks the source's active call; other numbers are inactive results; i = inactive; ? = inconclusive; nt = not tested or not shown; + = active, no number. In the library only some 2.4% were active in any assay of this set; here they are far more common. Unless noted, the rule behind the calls is not given here.
SMILES,PABP FP inh,M18AAP inhibitor,eIF4E 4G PPI,PABP1 MLLE inh,eIF4H FP inh,PERK inh
O=C(C(NS(=O)(=O)c1cccs1)c1ccccc1)N1CCN(c2ccccc2)CC1 (centres undefined),52.9*,-0.3,-5.6,16.9,64.3*,-0.8
O=C(NC(=S)Nc1ccc(S(=O)(=O)N2CCCC2)cc1)C1CCC1,-2.7,-1.1,13.2,22.9,2.3,1.0
CC(=O)NC1C(=O)N(CCN2CCOCC2)c2ccc(C)cc21 (centres undefined),2.3,48.4*,nt,11.7,-14.0,nt
CCCCn1c(-c2ccc(C(C)(C)C)cc2)nc2cc3[nH]c(=O)c(C(C)C)nc3cc21,35.1*,-6.5,nt,-21.8,66.0,nt
CS(=O)(=O)N1CCC(C(=O)Nc2ccccc2Sc2ccccc2)CC1,-4.0,-4.6,4.2,-1.1,-16.3,-0.1
Cc1cc(Cl)ccc1NC(=S)Nc1cccnc1,-1.3,-0.9,-2.8,38.5*,1.1,1.6
CCOc1ccc(C(=O)N/N=C/c2ccc(-c3ccc(S(=O)(=O)Nc4ncccn4)cc3)o2)cc1,31.5*,2.9,-3.8,-0.6,68.7*,1.0
CCC(=O)NC(=S)Nc1c(C)cc(Br)cc1C,13.5,-14.7,-1.6,43.6*,-5.7,-0.1
COc1ccc(-c2cc(C(=O)c3c(N)n(C)c(=O)n(C)c3=O)c3ccccc3n2)cc1OC,38.6,8.2,1.0,-4.5,-10.7,-0.7
CCN1C(=O)c2cccc3c(S(=O)(=O)NCC4CCCO4)ccc1c23 (centres undefined),0.6,-5.1,2.5,0.1,5.8,-1.2
C=CCOC(=O)C1=C(C)OC(N)=C(C#N)C1c1ccoc1 (centres undefined),88.1,5.9,-8.5,-20.3,101.7*,0.9
Cc1cc(C)nc(N/N=C/c2ccccc2OCc2ccc([N+](=O)[O-])cc2)n1,10.5,7.9,5.1,4.8,-3.8,0.1
CNC(=S)Nc1ccc(Nc2ccccc2)cc1,-14.1,6.6,4.6,2.0,-0.4,1.3
CC(=O)c1c(O)cc(C)n(-c2ccc(F)cc2)c1=O,13.1,-5.3,1.5,-2.6,15.9,1.0
CC(=O)Nc1ccc(N2CCN(Cc3ccccc3)CC2)cc1,-8.2,3.1,nt,-9.2,-0.3,nt
O=C1C2C3C=CC(C2C(=O)N1c1nccs1)C1C(=O)N(c2nccs2)C(=O)C31 (centres undefined),-0.1,-0.5,-5.3,7.9,9.4,1.0
CSCCC(NC(=O)OCc1ccccc1)NC(=O)OCc1ccccc1,nt,nt,nt,6.7,nt,nt
CC(C)CCN1C(=O)c2cccc3c(N)ccc(c23)C1=O,nt,nt,nt,i,nt,nt
O=C(N/N=C/c1sc(=O)n(-c2ccccc2)c1Cl)c1ccccc1,+,9.6,6.8,-148.1,65.1*,0.2
O=C(O)c1ccc(N2C(=O)CC(SC(=NCc3ccc4c(c3)OCO4)Nc3ccccc3)C2=O)cc1 (centres undefined),-9.5,-11.3,92.3*,-18.8,-2.8,0.1
CCN1C(=O)/C(=C2/C(=O)N3c4c(cc(OC(C)=O)cc42)C(C)=CC3(C)C)SC1=S,-3.6,-5.0,0.2,18.7,3.3,0.5
CC(NC(=O)CN1CCOCC1)c1ccccc1 (centres undefined),-1.8,2.4,nt,7.0,-3.7,nt
CC1CC(=O)N(CC(=O)Nc2ccc(Br)cc2)c2ccccc2S1(=O)=O (centres undefined),-1.0,5.6,nt,-4.4,-2.3,nt
COc1cc(S(=O)(=O)Nc2ccc3c(c2)C(=O)N(C)C3=O)ccc1NC(C)=O,nt,nt,nt,19.6,nt,nt
O=C1C2=C(SCCS2)C(=O)N1CCCO,110.7*,10.3,0.7,57.7*,101.3*,0.3
SMILES,PABP FP inh,M18AAP inhibitor,eIF4E 4G PPI,PABP1 MLLE inh,eIF4H FP inh,PERK inh
CCOc1ccc(C2Nc3cccc4cccc(c34)N2)cc1OC,10.9*,1.3,3.6,-11.0,103.4*,0.4
COc1ccc(C2C(C(=O)Nc3ccc(OC)c(OC)c3)c3ccccc3C(=O)N2C)cc1 (centres undefined),11.3,-5.4,-0.6,-2.4,-5.8,-0.3
CC(=O)Cn1cnc2c(sc3nc(C)cc(C)c32)c1=O,-3.4,1.3,-0.6,3.6,-0.9,-1.7
O=C(Cn1c(=O)n(Cc2ccco2)c(=O)c2c3c(sc21)CCCC3)Nc1ccccc1,-9.8,2.5,-19.3,-4.5,-15.0,0.2
COCC(=O)N[C@@H]1c2ccccc2CC[C@@H]1OCc1ccccc1,nt,nt,nt,-12.3,nt,nt
CCOc1ccccc1OCCC(=O)OCC(=O)c1ccc[nH]1,3.8*,3.9,-0.8,0.7,58.7*,0.0
Cc1noc(C)c1COc1ccc(C(=O)OC(C)C(=O)Nc2ccc(N3CCOCC3)cc2)cc1 (centres undefined),1.7,-4.2,1.2,-3.7,0.5,-0.2
O=C(O)CSc1cc(C(=O)c2ccccc2O)cn2c(=O)c3c(-c4ccccc4)csc3nc12,+,-0.6,16.7,-22.6,68.5,-0.4
O=C(CS(=O)(=O)c1ccc(Cl)cc1)NCc1ccccc1,-4.7,1.6,nt,5.2,-2.5,nt
N#Cc1c(N2CCN(c3ccc(F)cc3)CC2)nc(N)c2c(N)nc3c(c12)CC(=O)N3C1CC1,8.0*,9.3,4.8,-28.8,?,-0.3
Nc1nnc(CC(=O)N/N=C/c2ccc(-c3ccccc3)o2)s1,2.9*,8.9,2.0,-20.6,82.3,0.7
CC(C)CC1Nc2ccc(C(=O)NCc3ccc4c(c3)OCO4)cc2NC1=O (centres undefined),12.0,28.7*,nt,-9.0,-14.0,nt
O=C(CCl)Nc1ccc(-c2ccccc2)cc1,-1.6,15.0,4.2,-1.4,4.3,0.1
Cc1nc(N)sc1-c1csc(Nc2cccc(O)c2)n1,36.3,30.9*,nt,-45.0,41.0,nt
COc1ccc(O)c(C(=O)c2cc(SCC(=O)O)c3nc4sc5c(c4c(=O)n3c2)CCCC5)c1,80.2*,6.6,39.1*,-13.8,80.6*,0.4
O=C(NC(=S)N1CCN(c2ccc(O)cc2)CC1)c1cccs1,-6.6,30.9*,-1.4,-3.0,-0.4,1.0
N#CC1=C2SCN(c3ccccc3)CN2C(=O)CC1c1c(Cl)cccc1Cl (centres undefined),5.5,36.1*,-4.5,-5.7,-2.2,1.2
Cc1nc(N2CCN(c3ccccn3)CC2)c2c(C)c(C(=O)N3CCN(c4ccccc4F)CC3)sc2n1,-0.8,0.1,nt,-10.2,8.0,nt
COc1ccc(C2/C=C\CN(C(=O)c3ccccc3)[C@H](Cc3ccccc3)C(=O)N2Cc2ccc(F)cc2)cc1 (some centres undefined),3.7,nt,60.0*,-12.7,-10.3,nt
CCCCCCNC(=O)N[C@H](C(=O)NCCC[C@H]1CN2C(=NC[C@H]2C)N1CCC(c1ccccc1)c1ccccc1)C(C)O (some centres undefined),-14.6,nt,52.6*,nt,5.3,nt
CCN(CC)CCCNC(=O)c1cc(-c2ccccc2)c(N2CCCCC2)s1,-9.9,5.4,nt,9.8,-9.7,nt
O=C(NNc1ccccc1F)c1ccccc1,10.4,14.6,1.6,6.8,20.6,5.0*
O=C(CCS(=O)(=O)c1ccc(Cl)cc1)Nc1ccccc1Br,0.7,-3.9,nt,7.4,-10.6,nt
O=C(O)c1ccc(N2C(=O)CC(SC(=NCc3ccc4c(c3)OCO4)Nc3ccc(F)cc3)C2=O)cc1 (centres undefined),-0.1,7.2,4.3,2.6,-7.6,1.7
COc1cccc(/C=N/Nc2cc(Cl)nc(C)n2)c1O,-3.3,29.1*,0.4,-19.8,8.3,0.2
N#Cc1ccc(OCC(=O)Nc2ccccc2NS(=O)(=O)c2cccs2)cc1,+,5.2,-6.9,-4.0,53.1*,-0.1
